PubChem BioAssay (EPA / NIEHS)
Active and inactive are the calls of the source. How the source made its calls: active means hit-call score of the fitted dose curve at least 0.9, where 1 is the maximum; inactive means score below 0.9.

The compounds below were run against Hepatocyte nuclear factor 6 (Homo sapiens) (UniProt Q9UBC0) (assay: ATG_HNF6_CIS: Attagene CIS-FACTORIAL HepG2 Assay for human Hepatocyte Nuclear Factor 6 (HNF6) (AID 2282952)). Settings: HepG2 Attagene cis-factorial HNF6 reporter transcription; actives raise or lower the signal.
Sequence of Hepatocyte nuclear factor 6 (Homo sapiens) (Q9UBC0 whole entry, looked up): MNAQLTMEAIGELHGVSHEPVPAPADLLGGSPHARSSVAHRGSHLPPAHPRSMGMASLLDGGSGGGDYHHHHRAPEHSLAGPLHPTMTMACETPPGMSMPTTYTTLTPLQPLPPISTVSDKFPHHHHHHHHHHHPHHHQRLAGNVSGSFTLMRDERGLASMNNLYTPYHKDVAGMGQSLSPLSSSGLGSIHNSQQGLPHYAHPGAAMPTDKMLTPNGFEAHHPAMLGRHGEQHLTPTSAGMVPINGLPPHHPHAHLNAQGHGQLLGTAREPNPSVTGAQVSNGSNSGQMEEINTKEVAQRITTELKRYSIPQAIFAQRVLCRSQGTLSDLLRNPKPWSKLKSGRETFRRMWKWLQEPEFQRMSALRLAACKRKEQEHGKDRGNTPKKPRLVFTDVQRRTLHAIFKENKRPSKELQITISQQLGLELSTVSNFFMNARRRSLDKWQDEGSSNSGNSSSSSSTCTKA
Procedure: ATG_CIS is a cell-based, multiplexed-readout assay that uses HepG2, a human liver cell line, with measurements taken at 24 hours after chemical dosing in a 24-well plate.ATG_HNF6_CIS is one of 52 assay component(s) measured or calculated from the ATG_CIS assay. It is designed to make measurements of mRNA induction, a form of inducible reporter, as detected with fluorescence intensity signals by Reverse transcription polymerase chain reaction (RT-PCR) and Capillary electrophoresis technology.Data from the assay component ATG_HNF6_CIS was analyzed into 1 assay endpoint. This assay endpoint, ATG_HNF6_CIS, was analyzed with bidirectional fitting relative to DMSO as the negative control and baseline of activity. Using a type of inducible reporter, measures of mRNA for gain or loss-of-signal activity can be used to understand the reporter gene at the transcription factor-level as they relate to the gene ONECUT1. Furthermore, this assay endpoint can be referred to as a primary readout, because this assay has produced multiple assay endpoints where this one serves a reporter gene function. To generalize the intended target to other relatable targets, this assay endpoint is annotated to the dna binding intended target family, where the subfamily is homeobox protein.
Human liver HepG2 cells are transiently transfected with multiple reporter transcription units (MRTUs) in 6-well plates using FuGene 6 reagent (Roche; 3 ml FuGene/1 mg DNA). The MRTU constructs are regulated by a cis-regulating element (promoter). […] A major difference between the CIS and TRANS system is that in CIS activities of endogenous TFs are measured, whereas the TRANS assay evaluates changes in activities of exogenous, chimeric NR-Gal4 proteins. […] At the end of 24 hour incubation, total RNA was isolated using TriZol reagent (Invitrogen). The isolated RNA is then reverse-transcribed using oligo(dT) primer and Mo-MLV reverse transcriptase (Invitrogen) with DNAse I (Ambion) treatment for 30 min. The one-tenth of the produced cDNA was amplified by PCR using Taq DNA polymerase (Invitrogen) and two reporter sequence-specific primers. The PCR products were fluorescently labeled by primer extension with 6-arboxyfluorescein (6-FAM) 5'-labeled reporter sequence-specific primer (2 min at 95 C, 20 s at 68 C and 10 min at 72 C) and these products were digested with 5U of HpaI (New England Biolabs) for 2h at 37 C. The fragments were purified using Qiaquick PCR columns (Qiagen), analyzed on an ABI 3130xL genetic analyzer (Applied Biosystems) with peak positions identified by using a set of X-rhodamine (ROX)-labeled MapMarker1000 molecular weight standards (BioVentures). The raw capillary electrophoresis data was processed using Attagraph software (Attagene).

SMILES	outcome	AC50
O=C(O)CF	inactive	
Oc1ccc(I)cc1	inactive	
Cc1ccc(N)cc1N	inactive	
c1ccc(OP(Oc2ccccc2)Oc2ccccc2)cc1	inactive	
CCOP(=O)(O)C(N)=O	inactive	
Cc1ccc2c(c1N)C(=O)c1ccccc1C2=O	inactive	
CCOP(=S)(OCC)SCn1nnc2ccccc2c1=O	inactive	
CO/N=C(/C(=O)OC)c1ccccc1COc1ccccc1C	inactive	
O=C(O)C(Cl)Cl	inactive	
O=P(Oc1ccccc1)(Oc1ccccc1)Oc1ccccc1	inactive	
CCOP(=S)(OCC)SCSc1ccc(Cl)cc1	inactive	
c1ccc2c(c1)sc1ccccc12	inactive	
CCCCC(CC)COC(=O)c1c(Br)c(Br)c(Br)c(Br)c1C(=O)OCC(CC)CCCC (stereo not given)	inactive	
Cc1cccc(N)c1	inactive	
CC1=C(C(=O)Nc2ccccc2)S(=O)(=O)CCO1		45.4 µM (active)
CC(O)C(F)(F)C(F)(F)F (stereo not given)	inactive	
FC(F)(F)C(F)(C(F)(F)F)C(F)(F)C(F)(F)CC1CO1 (stereo not given)	inactive	
CCOc1ccc(C(C)(C)COCc2cccc(Oc3ccccc3)c2)cc1	inactive	
CCOP(=S)(OCC)SCSCC	inactive	
O=P(OCC(Br)CBr)(OCC(Br)CBr)OCC(Br)CBr (stereo not given)	inactive	

SMILES	outcome	AC50
C=CC(=O)OCC(F)(F)C(F)F	inactive	
CCOP(=S)(S)OCC	inactive	
O=S(=O)(F)C(F)(F)C(F)(F)C(F)(F)C(F)(F)C(F)(F)C(F)(F)C(F)(F)C(F)(F)F	inactive	
CCCCCCCc1ccc(O)cc1	inactive	
O=S(=O)(c1ccc(O)cc1)c1ccc(O)cc1	inactive	
CCCCc1ccc(O)cc1	inactive	
CCOP(=S)(OCC)SCS(=O)(=O)CC	inactive	
CCCCN(CCCC)SN(C)C(=O)Oc1cccc2c1OC(C)(C)C2	inactive	
Cc1ccc([N+](=O)[O-])cc1C	inactive	
Nc1ccc2ccccc2c1	inactive	
N#Cc1ccc(O)cc1	inactive	
CC(Cl)CN(C)C (stereo not given)	inactive	
Nc1ccc(Sc2ccc(N)cc2)cc1	inactive	
O=NN1CCCC1	inactive	
C=C(C)C(=O)OCC1CO1 (stereo not given)	inactive	
[N-]=[N+]=[N-]	inactive	
O=C(O)C(F)(OC(F)(F)C(F)(F)C(F)(F)F)C(F)(F)F (stereo not given)	inactive	
ClC1=C(Cl)C2(Cl)C3C(Cl)C(Cl)CC3C1(Cl)C2(Cl)Cl (stereo not given)	inactive	
CCCCOCCOP(=O)(OCCOCCCC)OCCOCCCC	inactive	
Cc1cc(C)c(C(=O)P(=O)(c2ccccc2)c2ccccc2)c(C)c1		50.7 µM (active)
